Values without a mark were called inactive. For some of these results: Potency and affinity values are given separately. Calls of active or inactive are those of the source. Unless noted, how the calls were made is not given here.

A short description of assay [1]: antimalarial activity against Dd2 strain (AID 2302;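 active means growth inhibition above 50% at the single 2 µM test dose, taken to imply half-maximal potency below 2 µM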;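 further: 0% = DMSO untreated growth and 100% = chloroquine plus artemisinin killed control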). Conditions: P. falciparum Dd2 in RBCs, LDH growth readout, 72 h; at 2 µM; hits give high values.
Assay [2] can be described thus: HepG2 cytotoxicity, primary screen, cytotoxicity control for P. falciparum antimalarial project, cell-based, ATP luminescence (AID 2303;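 active means inhibition above 50%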;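 further: 0% = DMSO wells and 100% = digitonin-killed cells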). To be noted: HepG2 viability, 24-48 h, at 10 µM, hits give high values.
Assay [3] deals with L-lactate dehydrogenase (Plasmodium falciparum (isolate CDC / Honduras)) (UniProt Q27743). As to the kind of experiment: PfLDH activity inhibition – cell lysate, 3D7 strain, counter-screen for P. falciparum growth inhibition project (AID 2304).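 Further: 0% = vehicle and 100% = reference inhibitor.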 To be noted: P. falciparum 3D7 crude extract, LDH APAD/NBT absorbance; at 2 µM; hits give high values. Background: Counterscreens check selectivity or assay interference.
L-lactate dehydrogenase (Plasmodium falciparum (isolate CDC / Honduras)), sequence (Q27743 whole entry, looked up): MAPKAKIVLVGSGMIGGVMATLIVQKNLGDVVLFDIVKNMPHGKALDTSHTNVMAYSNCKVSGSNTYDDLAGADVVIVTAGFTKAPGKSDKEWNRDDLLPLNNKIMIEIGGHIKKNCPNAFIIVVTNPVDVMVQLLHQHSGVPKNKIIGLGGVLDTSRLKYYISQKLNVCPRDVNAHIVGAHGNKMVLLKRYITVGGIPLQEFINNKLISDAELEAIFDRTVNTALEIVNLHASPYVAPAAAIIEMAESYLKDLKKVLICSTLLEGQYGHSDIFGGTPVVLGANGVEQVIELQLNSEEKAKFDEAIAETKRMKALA

Assay [4] in a line: inhibition of 3D7 malaria parasite growth – strain 3D7 (AID 2306).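 Further: 0% = DMSO wells and 100% = chloroquine plus artemisinin control wells.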 To be noted: P. falciparum 3D7 erythrocytic growth, LDH absorbance, 72 h; at 2 µM; hits give high values.
The target in assay [5] is Calcium-dependent protein kinase 1 (Plasmodium falciparum (isolate 3D7)) (UniProt P62344). As to the kind of experiment: PfCDPK1 kinase inhibitors, biochemical, TCAMS library (AID 1159585; cut-off not given, nearly all actives have IC50 up to about 0.98 µM;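 further: inhibitors leave more ATP so luminescence rises with inhibition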). To be noted: recombinant PfCDPK1, Kinase-Glo ATP depletion luminescence. A general note: In Kinase-Glo more light means more ATP remaining.
Calcium-dependent protein kinase 1 (Plasmodium falciparum (isolate 3D7)), sequence (P62344 whole entry, looked up): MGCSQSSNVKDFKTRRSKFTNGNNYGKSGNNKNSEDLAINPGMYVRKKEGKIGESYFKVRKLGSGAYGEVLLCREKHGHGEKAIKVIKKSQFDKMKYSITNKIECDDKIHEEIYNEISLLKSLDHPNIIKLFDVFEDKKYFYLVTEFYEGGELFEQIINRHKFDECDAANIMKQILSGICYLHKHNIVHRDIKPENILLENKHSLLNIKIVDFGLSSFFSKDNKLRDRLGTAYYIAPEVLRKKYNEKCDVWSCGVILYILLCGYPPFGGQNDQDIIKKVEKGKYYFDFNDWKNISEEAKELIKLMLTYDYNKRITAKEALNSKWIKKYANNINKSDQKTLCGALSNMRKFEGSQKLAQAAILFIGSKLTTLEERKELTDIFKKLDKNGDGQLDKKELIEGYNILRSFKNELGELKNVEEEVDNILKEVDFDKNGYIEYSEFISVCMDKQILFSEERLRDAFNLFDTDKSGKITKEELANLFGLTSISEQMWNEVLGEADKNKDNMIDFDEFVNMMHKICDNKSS
In assay [6] the target is Plasmodium falciparum protein kinase 6 (PK6, PF3D7_1337100) (UniProt Q8IDW1). Put plainly: PfPK6 kinase inhibitors, biochemical, TCAMS library (AID 1159586). Conditions: recombinant PfPK6, Kinase-Glo ATP depletion luminescence.
Plasmodium falciparum protein kinase 6 (PK6, PF3D7_1337100), sequence (Q8IDW1 1-305): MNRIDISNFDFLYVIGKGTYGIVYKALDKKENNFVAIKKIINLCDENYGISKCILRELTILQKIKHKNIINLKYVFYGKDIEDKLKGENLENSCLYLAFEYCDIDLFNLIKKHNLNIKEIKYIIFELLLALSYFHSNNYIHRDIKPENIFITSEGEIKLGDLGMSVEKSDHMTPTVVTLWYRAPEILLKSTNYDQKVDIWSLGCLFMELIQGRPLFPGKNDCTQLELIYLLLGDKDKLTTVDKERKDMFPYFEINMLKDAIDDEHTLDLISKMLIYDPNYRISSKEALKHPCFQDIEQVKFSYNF
In assay [7] the target is Protein kinase 7 (PK7), Plasmodium falciparum 3D7 (PF3D7_0213400) (UniProt Q7YTF7). As to the kind of experiment: inhibition of Plasmodium PK7 catalytic activity – biochemical, TCAMS antimalarial set, Kinase-Glo luminescence (AID 1159587). Conditions: recombinant PfPK7, Kinase-Glo ATP depletion luminescence.
Protein kinase 7 (PK7), Plasmodium falciparum 3D7 (PF3D7_0213400), sequence (Q7YTF7 1-343): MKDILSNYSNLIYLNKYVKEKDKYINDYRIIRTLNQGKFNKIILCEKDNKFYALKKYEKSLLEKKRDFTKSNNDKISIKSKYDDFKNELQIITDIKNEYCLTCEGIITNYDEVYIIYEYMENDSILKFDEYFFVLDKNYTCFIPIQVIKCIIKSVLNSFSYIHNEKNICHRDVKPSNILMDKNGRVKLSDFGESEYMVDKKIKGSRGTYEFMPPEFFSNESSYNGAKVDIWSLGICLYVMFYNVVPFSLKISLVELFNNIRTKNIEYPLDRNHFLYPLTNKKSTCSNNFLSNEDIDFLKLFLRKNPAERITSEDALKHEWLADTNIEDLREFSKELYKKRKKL
In assay [8] the target is Calcium-dependent protein kinase 4 (Plasmodium falciparum (isolate 3D7)) (UniProt Q8IBS5). Put plainly: PfCDPK4 kinase inhibitors, biochemical, TCAMS library (AID 1159588; cut-off not given, nearly all actives have IC50 up to about 0.91 µM). Conditions: recombinant PfCDPK4, Kinase-Glo ATP depletion luminescence.
Calcium-dependent protein kinase 4 (Plasmodium falciparum (isolate 3D7)), sequence (Q8IBS5 whole entry, looked up): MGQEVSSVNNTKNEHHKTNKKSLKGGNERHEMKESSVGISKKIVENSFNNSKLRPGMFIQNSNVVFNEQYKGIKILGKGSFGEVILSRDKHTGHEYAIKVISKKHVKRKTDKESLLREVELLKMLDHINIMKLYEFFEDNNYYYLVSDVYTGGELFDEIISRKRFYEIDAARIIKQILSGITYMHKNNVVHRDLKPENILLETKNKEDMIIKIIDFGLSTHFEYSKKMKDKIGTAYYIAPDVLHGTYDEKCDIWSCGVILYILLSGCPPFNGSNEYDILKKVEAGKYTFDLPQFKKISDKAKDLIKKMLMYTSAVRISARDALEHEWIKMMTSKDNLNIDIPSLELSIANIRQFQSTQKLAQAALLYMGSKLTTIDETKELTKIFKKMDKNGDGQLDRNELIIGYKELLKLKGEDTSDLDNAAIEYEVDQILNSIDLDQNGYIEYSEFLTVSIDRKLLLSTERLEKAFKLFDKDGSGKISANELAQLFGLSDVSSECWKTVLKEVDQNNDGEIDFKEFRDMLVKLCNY

On to `CCNc1cc(C(=O)N[C@@H](Cc2ccccc2)[C@H](O)CNC2(CC)CC2)cc(N2CCCCS2(=O)=O)c1`, for which the growth inhibition in assay [1] is 94% (active); in assay [4], 97% (active). Further, the inhibition in assay [2] is 59% (active); in assay [3], 0%. The outcome in assay [5], in assay [6], in assay [7] and in assay [8] was inactive.

Turning to `CCN(CCNc1nc(NCCc2cnc[nH]2)nc(N(CCC#N)Cc2ccccc2)n1)c1cccc(C)c1`, the values for the growth inhibition in assay [1] and in assay [4] were 92% (active) and 101% (active), respectively. In addition, the inhibition in assay [2] was 13%; in assay [3] it was -3%. Besides, the result in assay [5], in assay [6], in assay [7] and in assay [8] was inactive.

With `CO/C(=C\C=C\c1cc2cc(Cl)c(Cl)cc2[nH]1)C(=O)NCCCN1CCN(c2ccncc2)CC1`, the growth inhibition is 96% (active) in assay [1] and 98% (active) in assay [4]. In addition, the inhibition was 12% in assay [2] and 4% in assay [3]. Also, the outcome in assay [5], in assay [6], in assay [7] and in assay [8] was inactive.

`NC(N)=NN=Cc1cc([N+](=O)[O-])ccc1Sc1ccccc1CO`: the growth inhibition in assay [1] was -1%; in assay [4] it was 84% (active). In addition, the inhibition in assay [2] is 25%; in assay [3], -2%. Besides, the outcome in assay [5], in assay [6], in assay [7] and in assay [8] was inactive.

Consider `Cc1ccccc1C(=O)NC(NC(=S)Nc1ccc([N+](=O)[O-])cc1)C(Cl)(Cl)Cl` (stereo not given), for which the growth inhibition is 39% in assay [1] and 101% (active) in assay [4]. Further, the inhibition in assay [2] is -7%; in assay [3] it was 0%. Moreover, the result in assay [5], in assay [6], in assay [7] and in assay [8] was inactive.

For `Cc1ccc(/C=C/C(=O)NCCCCCN2CCN(C(=O)Nc3ccc(Cl)c(C(F)(F)F)c3)CC2)cc1`, the growth inhibition in assay [1] is -3%; in assay [4] it was 93% (active). Also, the inhibition in assay [2] is 10%; in assay [3], -2%. Also, the outcome in assay [5], in assay [6], in assay [7] and in assay [8] was inactive.

Consider `COc1cc(Nc2nccc(N3CCC(NC(=O)c4cc5ccccc5s4)C3)n2)cc(OC)c1OC` (stereo not given), for which the values for the growth inhibition in assay [1] and in assay [4] were 50% (active) and 96% (active), respectively. Also, the inhibition in assay [2] and in assay [3] was 2% in each case. Also, the outcome in assay [5], in assay [6], in assay [7] and in assay [8] was inactive.

Regarding `COc1ccc2nccc([C@@H](O)CN3CCC(NS(=O)(=O)c4cc(Br)c(Br)s4)CC3)c2c1`, the growth inhibition was 36% in assay [1] and 92% (active) in assay [4]. Moreover, the inhibition is 14% in assay [2] and -2% in assay [3]. Besides, the outcome in assay [5], in assay [6], in assay [7] and in assay [8] was inactive.

Turning to `Oc1[nH]c2ccccc2c1N=NC(=S)N1CCOCC1`, the growth inhibition in assay [1] is 75% (active); in assay [4] it was 95% (active). Further, the inhibition in assay [2] was 51% (active); in assay [3], 6%. In addition, the outcome in assay [5], in assay [6], in assay [7] and in assay [8] was inactive.

Regarding `CCCCCCNC(=O)C1Cc2c([nH]c3ccc(F)cc23)C2(CCN(Cc3ccccc3)CC2)N1` (stereo not given), the figures for the growth inhibition in assay [1] and in assay [4] were 39% and 97% (active), respectively. The inhibition is 11% in assay [2] and -1% in assay [3]. Further, the result in assay [5], in assay [6], in assay [7] and in assay [8] was inactive.

`Fc1ccc2nc(-c3ccc(-c4ccc(CNCCN5CCNCC5)cc4)cc3)[nH]c2c1`: the growth inhibition was 70% (active) in assay [1] and 96% (active) in assay [4]. In addition, the values for the inhibition in assay [2] and in assay [3] were 94% (active) and -3%, respectively. The outcome in assay [5], in assay [6], in assay [7] and in assay [8] was inactive.

`COc1cc(CN2CCC(CO)(Cc3cccc(C(F)(F)F)c3)CC2)c(Cl)cc1O`: the growth inhibition in assay [1] is 64% (active); in assay [4] it was 99% (active). The inhibition is 12% in assay [2] and 6% in assay [3]. The outcome in assay [5], in assay [6], in assay [7] and in assay [8] was inactive.

With `Nc1nc(N)c2cc(C(F)(F)F)ccc2n1`, the growth inhibition in assay [1] was 1%; in assay [4], 80% (active). Further, the inhibition in assay [2] was 8%; in assay [3] it was -3%. For the same compound, the outcome in assay [5], in assay [6], in assay [7] and in assay [8] was inactive.

Regarding `COc1ccc(CCNc2nc(NCCc3cnc[nH]3)nc(NCc3cccc4ccccc34)n2)cc1OC`, the growth inhibition in assay [1] was 16%; in assay [4] it was 98% (active). For the same compound, the values for the inhibition in assay [2] and in assay [3] were 2% and 3%, respectively. In addition, the outcome in assay [5], in assay [6], in assay [7] and in assay [8] was inactive.

Take `N#Cc1ccc(N(CCOc2ccc(Cl)c(Cl)c2)Cc2ccccc2C(F)(F)F)cc1C(F)(F)F`: the figures for the growth inhibition in assay [1] and in assay [4] were 57% (active) and 90% (active), respectively. Further, the figures for the inhibition in assay [2] and in assay [3] were 13% and -2%, respectively. The result in assay [5], in assay [6], in assay [7] and in assay [8] was inactive.

With `COc1cccc2c(NN=Cc3cccc(F)c3)ccnc12`, the growth inhibition in assay [1] was 44%; in assay [4] it was 99% (active). Besides, the inhibition is 12% in assay [2] and 5% in assay [3]. Further, the result in assay [5], in assay [6], in assay [7] and in assay [8] was inactive.

On to `C[C@H]1CN(Cc2cccc(-c3cc(CNC(=O)c4cccc(CC5CCN(C)CC5)c4)ccc3F)c2)CCN1C`, for which the growth inhibition in assay [1] is 99% (active); in assay [4], 101% (active). Moreover, the inhibition in assay [2] was 42%; in assay [3], 2%. Besides, the outcome in assay [5], in assay [6], in assay [7] and in assay [8] was inactive.

Regarding `O=C(Nc1ccc(CCNC2=NCCN2)cc1)Nc1ccc(CCNC2=NCCN2)cc1`, the figures for the growth inhibition in assay [1] and in assay [4] were 66% (active) and 90% (active), respectively. The inhibition in assay [2] is 6%; in assay [3], 4%. Moreover, the result in assay [5], in assay [6], in assay [7] and in assay [8] was inactive.

Consider `CC(=O)Nc1cccc(C(=O)Nc2cccc(-c3cccc(-c4nc5ccc(F)cc5[nH]4)c3)c2)c1`, for which the growth inhibition is 44% in assay [1] and 101% (active) in assay [4]. The inhibition is 51% (active) in assay [2] and -5% in assay [3]. Also, the outcome in assay [5], in assay [6], in assay [7] and in assay [8] was inactive.

Turning to `COc1cc(C2Nc3ccc4ccccc4c3C3=C2C(=O)CC(C)(C)C3)ccc1Oc1ccc([N+](=O)[O-])cc1C#N` (stereo not given), the growth inhibition is 94% (active) in assay [1] and 99% (active) in assay [4]. The inhibition in assay [2] was 8%; in assay [3], -1%. In addition, the result in assay [5], in assay [6], in assay [7] and in assay [8] was inactive.

The inhibition is the drop in the measured response relative to a control, in per cent.

For the origin of these results see PubChem BioAssay.
